# From publication PMC5540273 (PLoS ONE, 2017)
# Test system: RIOK3
# Details: concentration: 1 μM, replicates: in singlicate; n = 1
# 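Also: KINOMEscan kinase panel screen.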
row,Structure (SMILES),%Inh [%]
1,Cc1occc1-c1ncc(OC[C@@H](N)Cc2c[nH]c3ccccc23)cc1-c1ccc2[nH]nc(C)c2c1.O=C(O)C(F)(F)F [GSK682037],83
2,C[C@@H]1CC[C@@H](C(=O)Nc2ccccc2)CN1c1cc(-c2ccc3c(N)n[nH]c3c2)nc(N)n1 [GSK2286062],20
3,CCn1c(-c2nonc2N)nc2c(C#CC(C)(C)O)ncc(OCCCCN)c21.O=C(O)C(F)(F)F.O=C(O)C(F)(F)F [GSK507274],0
4,O=c1[nH]cc(-c2ccc(N3CCOCC3)cc2)c2sc(-c3cn[nH]c3)cc12 [GSK2276055],25
5,COc1cccc(C2=C(Nc3ccc(Cl)c(C(=O)O)c3)C(=O)NC2=O)c1 [SB-390769],5

# Test system: RIPK1
# Details: concentration: 1 μM, replicates: in singlicate; n = 1
row,Structure (SMILES),%Inh [%]
1,COC(=O)Nc1nc2cc(Oc3ccc(NC(=O)Nc4cc(C(F)(F)F)ccc4F)cn3)ccc2[nH]1.Cl.Cl [GW681170],41
2,Fc1ccc(-c2ncn(C3CCNCC3)c2-c2ccnc(Oc3ccc(-c4ccccc4)cc3)n2)cc1 [SB-245391],0
3,Cc1ccc(C)c(NC(=O)NC2CCN(c3ccnc(Nc4ccc(F)cc4)n3)C2)c1 (centres unmarked) [GSK1379720],0
4,CSc1cccc2c(-c3ccncn3)c(-c3ccc(F)cc3)nn12 [GW514786],0
5,Oc1cc(Nc2ccnc3cc(I)ccc23)ccc1F [GW552771],0
6,Cc1ccc(S(=O)(=O)Nc2ccc(Nc3nccc(Nc4cccc5[nH]ncc45)n3)cc2)cc1 [GSK581271],5
7,COc1cccc(-c2ccc3c(NC(=O)C4CC4)n[nH]c3n2)c1 [SB-710903],99.5
8,O=C(Nc1cccc(-c2nn3ccccc3c2-c2ccnc(Nc3cccc(C(F)(F)F)c3)n2)c1)c1c(F)cccc1F [GSK292658],7
9,Cl.Cl.NCC(NCc1ccc(-c2ccnc3[nH]ccc23)s1)c1ccccc1 (centres unmarked) [GSK1321565],2
10,CCn1c(-c2nonc2N)nc2c(C#CC(C)(C)O)nc(OC[C@H](N)c3ccccc3)cc21 [GSK943949],4
11,COCCOCCOc1cc2ncc3c4ccc(C#N)cc4[nH]c3c2cc1OC,20
12,Clc1ccc(-c2nn3ncccc3c2-c2ccnc(Nc3ccc4c(c3)OCCO4)n2)cc1 [GW829116],0
13,COc1cccc(NC(=O)NC2CCN(c3ccnc(Nc4cc(OC)c(OC)c(OC)c4)n3)C2)c1 (centres unmarked) [GSK1379763],6
14,COc1cccc(C(=O)Nc2cccc(Oc3ccc4nc(NC(=O)C5CC5)cn4n3)c2)c1,20
15,CN(C)Cc1ccc(-c2ccc3c(Nc4ccc(Oc5ccccn5)cc4)ccnc3c2)o1 [GW567148],0
16,Nc1ncc(-c2cccnc2)c2scc(-c3ccc4c(c3)CCN4C(=O)Cc3ccccc3)c12 [GSK683281],100
17,COc1ccc(Nc2nccc(NCCNC(=O)c3cc4ccccc4s3)n2)cc1 [GSK1379896],0
18,O=C(Nc1n[nH]c2nc(-c3ccc(O)cc3)ccc12)C1CC1 [SB-710363],2
19,O=C(Nc1cccc(-c2nn3ccccc3c2-c2ccnc(Nc3cccc(F)c3)n2)c1)c1c(F)ccc(F)c1Cl [GSK357952],0
20,CN1CCN(Cc2cccc(-c3ccc4c(Nc5ccc(Oc6ccccc6)cc5)ccnc4c3)c2)CC1 [GW578342],0
21,COc1cc(Nc2nccc(N3CCC(NC(=O)Nc4cccc(C(C)=O)c4)C3)n2)cc(OC)c1OC (centres unmarked) [GSK1379753],9
22,c1ccc(Oc2ccc(Nc3ccnc4cc(-c5ccc(CNCCN6CCOCC6)o5)ccc34)cc2)nc1 [GW567145],0
23,CC(C)c1nc(-c2cccc(NS(=O)(=O)c3c(F)cccc3F)c2F)c(-c2ccnc(Nc3ccc(N4CCOCC4)nc3)n2)s1 [GSK2008607],0
24,C[C@@H](Oc1cc(-n2cnc3cc(-c4ccnc(NCCS(C)(=O)=O)c4)ccc32)sc1C(N)=O)c1ccccc1Cl [GSK907232],45
25,Cn1cc(-c2[nH]c3cc(NC(=O)[C@H](N)C4CCCCC4)cc4c3c2C=NNC4=O)cn1,0
26,CCS(=O)(=O)c1ccc(OC)c(Nc2nccc(-c3c(-c4cccc(NC(=O)c5c(F)cccc5F)c4)nn4ncccc34)n2)c1 [GSK326180],0
27,Cl.NC(=O)c1cccc(Nc2nccc(Nc3ccc(Oc4c(Cl)cccc4Cl)c(Cl)c3)n2)c1 [GW659009],0
